From PubChem BioAssay (EPA / NIEHS) come the findings set out here.

The term AC50 denotes the concentration giving half of the maximal activity seen.

A short description of test [1]: ATG_GLI_CIS: Attagene CIS-FACTORIAL HepG2 Assay for human Zinc Finger Protein GLI1 (AID 2282945). The following applies: HepG2, Attagene cis-factorial reporter mRNA, GLI element; actives raise or lower the signal. The method in brief:
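Bidirectional curve fits relative to DMSO, using reporter mRNA levels from RT-PCR plus capillary electrophoresis. Cells were HepG2 transiently carrying cis-regulated reporter constructs, harvested 24 h after dosing.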

Test [2] addresses Bile acid receptor (Homo sapiens) (UniProt Q96RI1). The experiment in a line: ATG_IR1_CIS: Attagene CIS-FACTORIAL HepG2 Assay for human Nuclear Receptor Subfamily 1 Group H Member 4 (NR1H4), IR1 submotif (AID 2282946). The conditions noted are these: IR1 reporter transcription, actives raise or lower the signal. Put shortly:
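Cells (human HepG2) carry transiently transfected cis-promoter reporter transcription units. Compounds are incubated 24 h, total RNA is reverse-transcribed and amplified, and labelled fragments are resolved by capillary electrophoresis. Curves use DMSO as baseline.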

A short description of test [3]: ATG_GRE_CIS: Attagene CIS-FACTORIAL HepG2 Assay for human Glucocorticoid Response Elements (GRE) (AID 2282947). The following applies: HepG2 GRE cis-reporter, Attagene multiplex mRNA; actives raise or lower the signal. The method in brief: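 Transient MRTU transfection of human HepG2 liver cells; cis-regulated reporters report endogenous factors. 24 h dosing → RNA isolation → RT-PCR → 6-FAM primer extension → HpaI cut → CE fragment analysis. Bidirectional fit, DMSO negative control.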

Test [4] is described as follows: ATG_ISRE_CIS: Attagene CIS-FACTORIAL HepG2 Assay for human Interferon Regulatory Factor 1 (IRF1) binding to an Interferon-Stimulated Response Element (ISRE) (AID 2282948). The following applies: HepG2 ISRE cis-reporter (Attagene), mRNA transcription readout; actives raise or lower the signal. Put shortly:
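Transfected HepG2 (multiple reporter transcription units, cis elements) dosed 24 h. RNA → oligo(dT) RT → PCR → 6-FAM primer extension → HpaI → CE. DMSO = negative control/baseline.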

Test [5] in a line: ATG_M_32_CIS: Attagene CIS-FACTORIAL HepG2 Assay for M32 Transcription Factor (Internal Marker) (AID 2282949).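 Also: background control marker of the multiplexed CIS panel rather than a real target.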 The conditions noted are these: HepG2 Attagene cis-factorial M32 reporter, mRNA; actives raise or lower the signal. Put shortly:
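HepG2 cells transiently transfected with multiplexed cis-regulated reporter units, dosed 24 h. Reporter mRNA quantified by RT-PCR, 6-FAM labelling, HpaI digestion and capillary electrophoresis; bidirectional fit vs DMSO.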

A short description of test [6]: ATG_M_06_CIS: Attagene CIS-FACTORIAL HepG2 Assay for M06 Transcription Factor (Internal Marker) (AID 2282950). The conditions noted are these: HepG2 Attagene CIS-FACTORIAL M06 internal marker reporter; actives raise or lower the signal. Put shortly:
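Serves as a background control readout. Transfected HepG2 exposed to compounds for 24 h, then reporter transcripts quantified by fluorescent RT-PCR and capillary electrophoresis. Both directions fitted against DMSO baseline.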

Test [7] concerns the target Hypoxia-inducible factor 1-alpha (Homo sapiens) (UniProt Q16665). The test can be described thus: ATG_HIF1a_CIS: Attagene CIS-FACTORIAL HepG2 Assay for human Hypoxia Inducible Factor 1 (HIF1A) (AID 2282951). The following applies: HepG2 Attagene cis-factorial HIF1a reporter transcription; actives raise or lower the signal. The method in brief: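 Cis-element reporter constructs were transiently transfected into HepG2 cells, which were treated for 24 h; reporter RNA was reverse-transcribed, amplified, labelled and resolved by capillary electrophoresis.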

The target in test [8] is Heat shock factor protein 1 (Homo sapiens) (UniProt Q00613). The experiment in a line: ATG_HSE_CIS: Attagene CIS-FACTORIAL HepG2 Assay for human Heat Shock Transcription Factor 1 (HSE) (AID 2282953). The following applies: HepG2 HSE cis-reporter, Attagene RNA transcription; actives raise or lower the signal. Put shortly:
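Endogenous transcription factor activity in transiently transfected HepG2, read as reporter mRNA by RT-PCR with fluorescent capillary electrophoresis after 24 h. Gain or loss of signal fitted versus DMSO baseline.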

A short description of test [9]: ATG_MRE_CIS: Attagene CIS-FACTORIAL HepG2 Assay for human Metal Responsive Element (MRE) (AID 2282954). The conditions noted are these: HepG2 MRE cis-reporter transcription, Attagene multiplex; actives raise or lower the signal. The method in brief:
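Transient MRTU transfection of HepG2 (FuGene 6); 24 h dosing; total RNA → oligo(dT) RT, PCR, 6-FAM primer extension, HpaI cut, CE. Bidirectional fit vs DMSO.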

The target in test [10] is Hepatocyte nuclear factor 6 (Homo sapiens) (UniProt Q9UBC0). The test can be described thus: ATG_HNF6_CIS: Attagene CIS-FACTORIAL HepG2 Assay for human Hepatocyte Nuclear Factor 6 (HNF6) (AID 2282952). The following applies: HepG2 Attagene cis-factorial HNF6 reporter transcription; actives raise or lower the signal. The method in brief:
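HepG2, transient MRTU transfection (cis promoters); 24 h chemical exposure; total RNA → oligo(dT) RT → PCR → 6-FAM labelling → HpaI cut → CE; bidirectional fit vs DMSO.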

Each structure is given as a SMILES string. The source made the active and inactive calls. The calls were made as follows: active = hit-call score of the fitted dose curve at least 0.9, where 1 is the maximum; inactive = score below 0.9.

Sequence of Hepatocyte nuclear factor 6 (Homo sapiens) (Q9UBC0 whole entry, looked up): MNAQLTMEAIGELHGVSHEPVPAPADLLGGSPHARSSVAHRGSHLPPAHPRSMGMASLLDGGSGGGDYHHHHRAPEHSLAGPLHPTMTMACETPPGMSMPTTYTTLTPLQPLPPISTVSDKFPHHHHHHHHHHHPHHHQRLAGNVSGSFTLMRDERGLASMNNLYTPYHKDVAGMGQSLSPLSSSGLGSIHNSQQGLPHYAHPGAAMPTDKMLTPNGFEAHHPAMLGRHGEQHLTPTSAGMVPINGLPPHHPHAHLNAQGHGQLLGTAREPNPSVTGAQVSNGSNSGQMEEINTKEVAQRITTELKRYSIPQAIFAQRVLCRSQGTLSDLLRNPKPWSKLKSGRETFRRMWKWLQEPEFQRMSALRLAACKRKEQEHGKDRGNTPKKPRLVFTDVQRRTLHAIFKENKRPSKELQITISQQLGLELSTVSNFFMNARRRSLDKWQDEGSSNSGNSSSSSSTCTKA
Sequence of Hypoxia-inducible factor 1-alpha (Homo sapiens) (Q16665 whole entry, looked up): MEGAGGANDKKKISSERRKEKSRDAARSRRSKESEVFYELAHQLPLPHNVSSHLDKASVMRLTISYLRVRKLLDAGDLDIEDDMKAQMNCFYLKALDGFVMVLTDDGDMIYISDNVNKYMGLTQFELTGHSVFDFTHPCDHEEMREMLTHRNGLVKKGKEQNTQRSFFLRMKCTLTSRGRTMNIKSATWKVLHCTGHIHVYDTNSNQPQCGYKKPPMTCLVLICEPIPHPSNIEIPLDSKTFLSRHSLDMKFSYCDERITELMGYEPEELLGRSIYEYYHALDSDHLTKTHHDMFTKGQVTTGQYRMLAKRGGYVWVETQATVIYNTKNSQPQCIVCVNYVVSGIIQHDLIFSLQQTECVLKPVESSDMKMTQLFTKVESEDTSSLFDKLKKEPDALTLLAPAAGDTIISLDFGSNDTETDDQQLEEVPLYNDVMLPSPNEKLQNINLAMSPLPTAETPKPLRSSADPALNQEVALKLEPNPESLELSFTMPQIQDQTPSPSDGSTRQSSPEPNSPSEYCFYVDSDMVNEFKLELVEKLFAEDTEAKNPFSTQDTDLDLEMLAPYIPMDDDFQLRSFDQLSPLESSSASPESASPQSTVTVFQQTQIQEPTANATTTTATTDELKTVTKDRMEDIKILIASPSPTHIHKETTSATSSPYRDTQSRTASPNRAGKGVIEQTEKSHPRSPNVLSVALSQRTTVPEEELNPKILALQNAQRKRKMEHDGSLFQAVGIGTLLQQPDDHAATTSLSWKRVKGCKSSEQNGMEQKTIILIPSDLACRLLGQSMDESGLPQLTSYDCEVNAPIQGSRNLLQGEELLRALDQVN
Sequence of Bile acid receptor (Homo sapiens) (Q96RI1 whole entry, looked up, the tested form may be a part): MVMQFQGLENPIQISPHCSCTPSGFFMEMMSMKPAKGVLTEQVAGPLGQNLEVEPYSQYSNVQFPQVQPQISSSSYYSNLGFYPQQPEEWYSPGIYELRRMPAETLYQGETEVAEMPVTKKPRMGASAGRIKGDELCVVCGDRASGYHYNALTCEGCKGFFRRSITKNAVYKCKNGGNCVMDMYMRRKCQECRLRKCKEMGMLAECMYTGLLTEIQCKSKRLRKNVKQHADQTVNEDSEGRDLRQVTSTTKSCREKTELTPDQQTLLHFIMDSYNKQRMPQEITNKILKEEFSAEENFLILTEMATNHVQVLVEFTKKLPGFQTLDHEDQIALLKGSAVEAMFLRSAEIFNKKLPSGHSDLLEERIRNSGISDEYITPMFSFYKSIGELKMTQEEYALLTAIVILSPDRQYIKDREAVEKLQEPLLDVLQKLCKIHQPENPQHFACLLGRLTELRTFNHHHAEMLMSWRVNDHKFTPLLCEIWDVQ
Sequence of Heat shock factor protein 1 (Homo sapiens) (Q00613 whole entry, looked up): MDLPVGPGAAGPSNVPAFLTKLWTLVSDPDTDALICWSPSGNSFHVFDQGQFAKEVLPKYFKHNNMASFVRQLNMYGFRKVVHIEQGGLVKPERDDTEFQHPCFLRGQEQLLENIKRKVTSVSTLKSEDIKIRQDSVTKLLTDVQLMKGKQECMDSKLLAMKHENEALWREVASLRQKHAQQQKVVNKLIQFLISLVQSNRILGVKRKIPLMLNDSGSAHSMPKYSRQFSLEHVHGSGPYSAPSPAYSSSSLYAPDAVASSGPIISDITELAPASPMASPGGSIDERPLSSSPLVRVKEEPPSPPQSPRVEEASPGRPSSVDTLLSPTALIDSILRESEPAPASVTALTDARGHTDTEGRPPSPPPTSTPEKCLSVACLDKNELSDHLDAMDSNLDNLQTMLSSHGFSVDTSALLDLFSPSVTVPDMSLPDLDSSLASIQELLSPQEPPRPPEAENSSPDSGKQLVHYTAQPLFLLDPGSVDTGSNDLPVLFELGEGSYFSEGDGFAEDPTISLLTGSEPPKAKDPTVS

Regarding `O=S(=O)(O)c1ccc(Cl)cc1`, the result in test [1], in test [2], in test [3], in test [4], in [5] and in test [6] was inactive. In addition, the result in test [7], in test [8] and in test [9] was inactive.

Consider `CCC(C)CO` (stereo unspecified), for which the compound was classed as inactive in test [1], in test [2], in test [3], in test [4], in [6] and in test [7]. In addition, the outcome in [10], in test [8] and in test [9] was inactive.

As for `O=S(=O)(OCC(F)(F)F)C(F)(F)C(F)(F)C(F)(F)C(F)(F)F`, the call in test [1], in test [2], in [3], in test [5], in [6] and in test [7] was inactive. The result in test [8] and in test [9] was inactive. The AC50 in test [4] is 63.2 µM (active).

Consider `NC(=O)C(F)(F)C(F)(F)C(F)(F)F`, for which the result in test [1], in test [2], in test [3], in [4], in test [5] and in [6] was inactive. Also, the call in test [7], in [8] and in [9] was inactive.

Consider `COCCC(=O)OC`, for which the compound was called inactive in test [1], in [2], in test [3], in test [4], in test [6] and in test [7]. Also, the call in test [10], in test [8] and in [9] was inactive.

Regarding `c1ccc(C[P+](c2ccccc2)(c2ccccc2)c2ccccc2)cc1`, the call in test [1], in [2], in test [3], in [5], in test [6] and in test [7] was inactive. Also, the call in test [10] and in [8] was inactive. Besides, the half-maximal activity concentration (AC50) is 31.3 µM (active) in test [4] and 59.4 µM (active) in test [9].

In the case of `O=C(O)C(F)(F)C(F)(F)C(F)(F)OC(F)(C(F)(F)F)C(F)(F)F`, the compound was called inactive in test [1], in [2], in test [3], in test [4], in test [5] and in test [6]. Besides, the compound was classed as inactive in test [7], in test [8] and in test [9].

Take `C[Si](C)O[Si](C)C`: the compound was classed as inactive in test [1], in test [2], in test [3], in [4], in test [5] and in test [6]. For the same compound, the compound was classed as inactive in test [7], in test [10], in test [8] and in test [9].

For the compound `CCN(CCO)S(=O)(=O)C(F)(F)C(F)(F)C(F)(F)C(F)(F)C(F)(F)C(F)(F)C(F)(F)C(F)(F)F`, the compound was classed as inactive in test [1], in test [2], in [3], in test [4], in test [5] and in [6]. In addition, the compound was classed as inactive in test [7], in [8] and in test [9].

`Cc1cc(=O)[nH]c(C(C)C)n1`: the outcome in test [1], in test [2], in test [3], in test [4], in [5] and in test [6] was inactive. Also, the outcome in [7], in [8] and in test [9] was inactive.

With `COCCOCCC[Si](C)(O[Si](C)(C)C)O[Si](C)(C)C`, the compound was called inactive in test [1], in test [4], in [5], in test [6], in [7] and in test [9]. Further, the results for the half-maximal activity concentration (AC50) in [2], in test [3] and in test [8] were 51 µM (active), 8.99 µM (active) and 20.3 µM (active), respectively.

Regarding `C#CC(O)CCC` (stereo unspecified), the result in test [1], in [2], in test [3], in test [4], in test [5] and in test [6] was inactive. In addition, the compound was classed as inactive in [7], in test [8] and in test [9].

Turning to `Nc1cccnc1N`, the compound was called inactive in test [1], in [2], in [3], in [4], in test [5] and in test [6]. Besides, the result in test [7], in [8] and in test [9] was inactive.

Consider `CN(C)C(C)(C)CO`, for which the outcome in test [1], in test [2], in test [3], in [4], in [5] and in [6] was inactive. The result in test [7], in test [8] and in test [9] was inactive.

Turning to `O=C=Nc1cccc2c(N=C=O)cccc12`, the result in [1], in [2], in [3], in test [4], in [5] and in test [6] was inactive. Besides, the result in test [7], in test [8] and in test [9] was inactive.

Turning to `NC(=O)C(F)(F)C(F)(F)C(F)(F)C(F)F`, the compound was called inactive in [1], in test [2], in [3], in test [4], in test [5] and in test [6]. The compound was called inactive in [7], in test [8] and in test [9].

For the compound `CCOC(=O)C1CC(=O)C(=C(O)C2CC2)C(=O)C1` (stereo unspecified), the call in [1], in test [2], in test [3], in test [4], in test [6] and in [7] was inactive. Further, the compound was classed as inactive in test [10], in test [8] and in test [9].

Regarding `CCOC(OCC)OCC`, the compound was called inactive in [1], in [2], in test [3], in test [4], in [6] and in test [7]. The compound was classed as inactive in test [10], in test [8] and in [9].

`N#Cc1ccccc1O`: the compound was called inactive in test [1], in test [2], in test [3], in test [4], in test [6] and in test [7]. Further, the compound was classed as inactive in [10], in test [8] and in test [9].

In the case of `Nc1cc([N+](=O)[O-])cc(Cl)c1O`, the result in test [1], in [2], in test [3], in test [4], in [6] and in test [7] was inactive. The compound was called inactive in test [8] and in [9].

With `OCC(F)(F)C(F)(F)C(F)(F)C(F)(F)C(F)(F)C(F)(F)CO`, the call in [1], in test [2], in test [3], in test [4], in test [6] and in [7] was inactive. Further, the compound was classed as inactive in [10], in [8] and in test [9].

As for `Cc1cnccn1`, the compound was called inactive in [1], in test [2], in [3], in test [4], in test [6] and in test [7]. The result in test [10], in [8] and in [9] was inactive.

Take `FC(F)(F)C(F)(F)C(F)(F)C(F)(F)C(F)(F)C(F)(F)C(F)(F)CCI`: the result in test [1], in test [2], in test [3], in test [4], in [6] and in [7] was inactive. The result in test [10], in [8] and in test [9] was inactive.

As to `CCCCCCCCCc1ccc(OCCO)cc1`, the AC50 in test [1] was 21.4 µM (active); in [3], 19.2 µM (active); in [4], 18.7 µM (active); in [7], 13.3 µM (active); in [8] it was 16.8 µM (active); in test [9], 13.3 µM (active). For the same compound, the result in test [2], in test [6] and in [10] was inactive.

`OCC(O)CC(F)(F)C(F)(F)C(F)(F)C(F)(F)F` (stereo unspecified): the compound was called inactive in test [1], in [2], in [3], in test [4], in [6] and in [7]. The compound was called inactive in [10], in test [8] and in test [9].
